“And” between values parts separate entries of the source, which are not always exact repeats. Identical values can stand only once.
Experiments:
[1] = target: Bromodomain-containing protein 4 (Homo sapiens) (UniProt O60885); details: Compound concentration 20.0 uM, Protein concentration 2.0 uM, Result type QC Liability
[2] = target: T1, Transcription intermediary factor 1-alpha (Homo sapiens) (UniProt O15164); details: Compound concentration 20.0 uM, Protein concentration 2.0 uM, Result type QC Liability
T1 sequence (whole entry): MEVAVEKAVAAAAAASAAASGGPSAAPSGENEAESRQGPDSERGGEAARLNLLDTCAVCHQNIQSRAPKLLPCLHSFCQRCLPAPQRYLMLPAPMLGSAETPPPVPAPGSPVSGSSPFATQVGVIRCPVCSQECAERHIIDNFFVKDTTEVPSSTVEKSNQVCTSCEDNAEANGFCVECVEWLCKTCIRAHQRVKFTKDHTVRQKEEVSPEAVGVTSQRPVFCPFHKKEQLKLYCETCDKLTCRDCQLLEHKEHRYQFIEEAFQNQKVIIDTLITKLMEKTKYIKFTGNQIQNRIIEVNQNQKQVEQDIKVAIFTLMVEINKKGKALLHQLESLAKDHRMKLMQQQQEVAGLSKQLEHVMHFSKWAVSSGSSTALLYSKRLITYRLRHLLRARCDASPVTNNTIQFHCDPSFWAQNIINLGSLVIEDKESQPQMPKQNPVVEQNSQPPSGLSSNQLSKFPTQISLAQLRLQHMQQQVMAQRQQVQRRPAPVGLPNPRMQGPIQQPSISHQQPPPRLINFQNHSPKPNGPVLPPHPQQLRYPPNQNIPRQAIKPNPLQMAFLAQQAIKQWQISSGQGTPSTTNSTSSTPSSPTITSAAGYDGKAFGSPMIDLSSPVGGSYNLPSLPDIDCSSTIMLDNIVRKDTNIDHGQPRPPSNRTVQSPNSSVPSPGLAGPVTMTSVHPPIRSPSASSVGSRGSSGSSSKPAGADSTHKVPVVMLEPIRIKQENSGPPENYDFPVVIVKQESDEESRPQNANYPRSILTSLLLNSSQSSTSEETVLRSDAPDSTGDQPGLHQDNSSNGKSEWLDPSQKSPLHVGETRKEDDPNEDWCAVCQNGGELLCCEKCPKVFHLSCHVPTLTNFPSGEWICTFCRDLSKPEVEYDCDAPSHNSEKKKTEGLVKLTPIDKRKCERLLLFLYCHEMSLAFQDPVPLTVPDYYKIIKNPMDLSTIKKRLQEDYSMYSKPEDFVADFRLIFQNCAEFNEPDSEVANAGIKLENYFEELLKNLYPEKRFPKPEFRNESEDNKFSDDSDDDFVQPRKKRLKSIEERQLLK

Structure (SMILES) | ΔTm [1] | ΔTm [2]
C[C@@H]1CC(=O)N(C2CC2)N=C1c1ccc(NC(=O)N2Cc3ccncc3C2)cc1 | -0.04 °C | 0.48 °C
COc1cc(C(=O)O)ncc1C#Cc1ccccc1NS(=O)(=O)c1cccc2c(N(C)C)ccnc12 | 0.26 °C | -2.33 °C
COCc1c(-c2cc3cc(C)cc(OC)c3s2)c2c(N)ncnn2c1CN[C@@H]1CCNC1=O | 1.53 °C | 0.22 °C
CC(C)S(=O)(=O)c1ccccc1Nc1nc(N[C@@H]2CCCN(CCCCCCCNC(=O)COc3cccc4c3C(=O)N(C3CCC(=O)N(C)C3=O)C4=O)C2)ncc1Cl (stereo partly specified) | -2.43 °C | -1.22 °C
CN(C)C(=O)Cn1cc(-c2ccc(-c3cncc4ccccc34)cc2)cn1 | -2.19 °C | 0.13 °C
Cc1cc(C2CCCNC2)ccc1Nc1ncc(Br)c(NCc2cccc3c2C(C)(C)C(=O)N3)n1 (stereo unspecified) | -4.96 °C | -2.52 °C
CCCCOc1c(C(=O)c2c(F)cc(C)cc2F)c[nH]c2nncc1-2 | -0.5 °C | -1.46 °C
COc1ccc(S(=O)(=O)N2CCOCC2)cc1Nc1ccc2c(n1)N(C1CCOCC1)[C@H](C)C(=O)N2C | 5.07 °C | -1.05 °C
FC(F)c1cncc(-c2ccc3ncc4nnc(C5=CCCOCC5)n4c3c2)c1 | -0.98 °C | 0.23 °C
O=C(Cc1ccccc1)Nc1nnc(N2C[C@H]3C[C@@H]2CN3c2cccnn2)s1 | -1.06 °C | -2.54 °C
COCCNC1CCC(Nc2cc(-c3csc(NCC4(C#N)CCOCC4)n3)c(Cl)cn2)CC1 (stereo unspecified) | -0.18 °C | -2.77 °C
CC[C@H](CO)Nc1nc(Nc2cccc(-c3ccccn3)c2)c2ncn(C(C)C)c2n1 | -1.32 °C | -3.54 °C
CCN1CCN(Cc2ccc(Nc3ncc(F)c(-c4cc(F)c5nc(C)n(C(C)C)c5c4)n3)nc2)CC1 | -1.43 °C | -2.28 °C
Cc1cc(S(=O)(=O)N2CC(C)(C)c3cc(-c4ccc(C(F)(F)F)cc4)ccc32)ccc1OCC(=O)O | 0.64 °C | 0.9 °C
Cn1nc(C(=O)NCc2ccc(C(=O)O)cc2)cc1-c1ccc2[nH]ccc2c1 | -0.1 °C | 0.43 °C
CN(C1CCc2c(c3ccccc3n2CC(=O)O)C1)S(=O)(=O)c1ccc(F)cc1 (stereo unspecified) | -1.34 °C | -0.54 °C
O=C(Nc1ccc(Cl)c(-c2ccccn2)c1)c1cccc(COc2ccc(Br)cc2CNCCO)c1 | -1.21 °C | -0.08 °C
CC(=O)Nc1c(F)cc(C(=O)N[C@H]2CC[C@H](O)CC2)cc1O[C@@H](C)c1ccccc1 | -1.18 °C | -0.63 °C
O=C(O)C[C@H]1CC[C@H](c2ccc(NC(=O)c3nnc(Nc4ccc(F)c(F)c4)o3)cc2)CC1 | -0.2 °C | 0.52 °C
Cc1nsc(Nc2cnc(C(F)(F)F)cn2)c1C(=O)Nc1ccc(O[C@H]2CCCN(CC(F)(F)F)C2)nc1 | 1.66 °C | -2.89 °C
COc1cc(-c2cncc(-c3cnn(C4CCNCC4)c3)c2)cc(OC)c1OC | 0.84 °C | -1.81 °C
CO[C@H]1C[C@@H]2CC[C@@H](C)[C@@](O)(O2)C(=O)C(=O)N2CCCC[C@H]2C(=O)O[C@H]([C@H](C)C[C@@H]2CC[C@@H](O)[C@H](OC)C2)CC(=O)[C@H](C)/C=C(\C)[C@@H](O)[C@@H](OC)C(=O)[C@H](C)C[C@H](C)/C=C/C=C/C=C/1C | -2.02 °C | -0.81 °C
CC1=C(C(=O)OCCO)[C@@H](c2ccc(C#N)cc2)NC(=O)N1c1cccc(C(F)(F)F)c1 | 0.01 °C | 0.4 °C
O=C(NCCS(=O)(=O)c1ccc(C(F)(F)F)cn1)c1ccc(Cl)cc1 | -3.11 °C | -2.42 °C
COc1ccc(-c2cc3c(C)nc(N)nc3n([C@H]3CC[C@H](OCCO)CC3)c2=O)cn1 | -0.11 °C | -2.05 °C

Structure (SMILES) | ΔTm [1] | ΔTm [2]
O=C1CCCc2[nH]c(-c3ccnc(NCC4CC4)c3)c(Nc3ccccc3)c21 | -0.67 °C | -0.08 °C
COc1cc(-c2cncc(-c3ccc(N4CCN(C(C)C)CC4)cc3)c2C)cc(F)c1C(N)=O | -2.5 °C | -3.06 °C
CCCS(=O)(=O)Nc1ccc(F)c(Nc2ncnc3cnc(-n4cnc(C)c4)nc23)c1F | -2.57 °C | -1.9 °C
O=C(O)c1cc(F)c2nc(N3[C@@H]4CC[C@H]3C[C@@H](OCc3c(-c5ccccc5OC(F)(F)F)noc3C3CC3)C4)sc2c1 | -7.4 °C | -1.62 °C
Cn1ccc(Cn2cnc(-c3ccc(F)cc3)c2-c2ccnc3[nH]ccc23)n1 | -1.68 °C | -3.2 °C
COc1ccc(F)c(F)c1C(=O)c1cnc(NC2CCN(S(C)(=O)=O)CC2)nc1N | 0.74 °C | -1.4 °C
Oc1c(-c2cccnc2)cnn1-c1ccccn1 | -1.85 °C | 0.29 °C
Cc1cc2c(cc(C(=O)N[C@H](CO)c3ccc(S(=O)(=O)CC(=O)O)cc3)n2C)c(Cl)c1Cl | 2.14 °C | -0.18 °C
CC(=O)c1c(C)c2cnc(Nc3ccc(N4CCN(CCCCNC(=O)COc5cccc6c5C(=O)N(C5CCC(=O)NC5=O)C6=O)CC4)cn3)nc2n(C2CCCC2)c1=O (stereo unspecified) | -0.38 °C | -3.15 °C
CCCCCCCC/C=C\CCCCCCCC(=O)NCCO | -1.73 °C | -2.56 °C
COc1ccccc1-c1cc(Nc2cccc(CS(N)(=O)=O)c2)ncn1 | -0.36 °C | -0.57 °C
CCOc1ccc(S(=O)(=O)Nc2ccc(Cl)cc2C#Cc2cnc(C(=O)O)cc2OC)c2ncccc12 | -1.6 °C | 0.27 °C
CC(=O)N1CCC(c2ccc(C(=O)NC(=N)N)cc2C(F)(F)F)CC1 | -0.62 °C | 0.53 °C
CCCN1CCC(C#N)(NC(=O)[C@H](CC(C)(C)C)NC(=O)N2CCOCC2)CC1 | -0.48 °C | 0.46 °C
Cc1nc2ccc(Cl)cc2c(-c2ccccc2)c1CC(=O)O | -0.84 °C | 0.64 °C
C[C@@H](COCCC(=O)N1CCN(c2ncc(C(F)(F)F)cn2)CC1)Nc1cn[nH]c(=O)c1C(F)(F)F | -1.99 °C | -0.95 °C
C[S+]([O-])c1ccc(-c2nc(-c3cccc(I)c3)c(-c3ccncc3)[nH]2)cc1 (stereo unspecified) | -3.51 °C | -2.56 °C
COc1cccc(-c2c(C)c(Cc3c(F)cccc3C(F)(F)F)c3n(c2=O)[C@@H]([C@@H](N)c2ccccc2)CS3)c1F | -3.06 °C | 0.28 °C
Cn1nc(-c2ccc(C(N)=O)cc2)c2ccccc2c1=O | 0.79 °C | 0.31 °C
CO[C@H]1CC[C@H](N(c2cc(F)c(Oc3ncc(Cn4nccn4)cc3C(F)(F)F)cc2C(=O)O)C(=O)[C@H]2CC[C@H](C)CC2)CC1 | 0.94 °C | -0.09 °C
c1ccc2c(-c3coc4cc(-c5ccc(N6CCNCC6)cc5)cnc34)ccnc2c1 | -1.89 °C | -2.14 °C
CCOC(=O)c1ccc(CN(Cc2ccc(-c3cccc(S(C)(=O)=O)c3)cc2)S(=O)(=O)c2c(C)cc(C)cc2C)o1 | -4.78 °C | 0.5 °C
COc1cc(-c2cncc(-c3ccc(N4CCN(C(C)C)CC4)cc3)c2C)cc(F)c1C(=O)N1CCCC1 | -3.15 °C | -3.48 °C
CC(=O)Nc1ncc(CN2CCC[C@H](Cc3cc(C)nc(C)c3)C2)s1 | 0.62 °C | -2.22 °C
CCN1C(=O)c2cc(C)ccc2N(C)c2ncccc21 | -1.19 °C | 0.2 °C

Structure (SMILES) | ΔTm [1] | ΔTm [2]
CC(C)S(=O)(=O)c1ccccc1Nc1nc(N[C@@H]2CCCN(CCCCCCCNC(=O)COc3cccc4c3C(=O)N(C3CCC(=O)NC3=O)C4=O)C2)ncc1Cl (stereo partly specified) | 1.89 °C | 0 °C
Cc1nc(Nc2cnn(C3CCNCC3)c2)nc2c1N(C)C(=O)c1cc3ccccc3cc1N2C | -2.15 °C | -2.83 °C
CC(=O)c1ccc2c(c1)/C(=C(/NC1CCN(C)CC1)c1ccc3c(c1)OCO3)C(=O)N2 | -0.52 °C | 0.21 °C
O=C(Nc1ccccc1C(=O)O)c1cc(S(=O)(=O)c2ccccc2)ccc1Cl | 2.09 °C | 0.36 °C
CCCCC[C@@](C)(O)/C=C/[C@H]1C(=O)CC(O)C1C/C=C\CCCC(=O)O (stereo partly specified) | -1.7 °C | -0.59 °C
CC(C)(c1ccc(OCc2cccc(COc3ccc(C(=N)N)cc3)c2)cc1)c1ccc(O[C@@H]2O[C@H](C(=O)O)[C@@H](O)[C@H](O)[C@H]2O)cc1 | 0.58 °C | -5.37 °C
Cc1cc2ncnn2cc1Nc1ncc2c(n1)n(C1CCOCC1)c(=O)n2C | -1.59 °C | -4.66 °C
Cc1cc(Cn2c(N3CC4(CNC4)C3)nc3cc(Cl)cc(N4CCN(C)CC4)c32)cc(C)c1F | -0.27 °C | 0.27 °C
CC(=O)N(CCN(C)C)c1ccc(N/C(=C2\C(=O)Nc3cc(Cl)ccc32)c2ccccc2)cn1 | -1.57 °C | -4.13 °C
Cn1c(C2(NC(=O)c3ccc4c(C5CCCC5)c(-c5ncc(Br)cn5)n(C)c4c3)CCC2)nc2ccc(/C=C/C(=O)O)cc21 | 0 °C and -4.93 °C | 0.68 °C and -0.65 °C
CC#CC(=O)N1CCN(c2nc(-c3ccc(Oc4ccccc4)cc3)c(C(N)=O)s2)CC1 | -3.96 °C | -3.1 °C
COCCc1ccc(-c2c(C)nc3c(N4CCOCC4)ccnn23)cn1 | -1.01 °C | -1.13 °C
Cc1[nH]c2c(N3CCCCC3)c(-c3ccccc3)nn2c(=O)c1-c1ccc(O)cc1 | -1.3 °C | -2.05 °C
Cn1c(Nc2c(Cl)cccc2Cl)nc2ccc3nc[nH]c(=O)c3c21 | -3.08 °C | -3.83 °C
COc1cc(O)c(C(CC(=O)N2C[C@H](C)C[C@H](C)C2)c2ccc3c(c2)OCO3)c(OC)c1 (stereo partly specified) | 0.54 °C | -3.38 °C
Cc1cccc(CC(=O)N2CCc3c2ccc(-c2cn(C)c4ncnc(N)c24)c3F)n1 | -0.38 °C | -2.22 °C
CCN1C(=O)/C(=C(\NC2CCN(C)CC2)c2ccc3c(c2)OCO3)c2cc(C(C)=O)ccc21 | -12 °C | 0.3 °C
CCn1c(-c2nonc2N)nc2cncc(C(=O)N3CC[C@H](N)C3)c21 | -0.13 °C | -1.91 °C
Cc1nc2ccccc2c(-c2ccc3c4c(ccnc24)CCO3)c1[C@H](OC(C)(C)C)C(=O)O | -1.5 °C | 0.24 °C
CCOCCn1cc(C(=O)Nc2ccc(-n3nc(-c4cccnc4)cc3C(F)(F)F)cn2)ccc1=O | -2.09 °C | 0.27 °C
O=C(O)CCCc1cc2cc(Cl)ccc2n1S(=O)(=O)c1ccc2ncsc2c1 | -3.71 °C | -1.33 °C
Cc1cc(CN(CC(=O)Nc2ccc(Cl)cc2Cl)C2CCCCC2)ccc1OCC(=O)O | -1.17 °C | -0.29 °C
c1ccc2c(c1)SCc1c-2[nH]c2ccccc12 | -15.3 °C | -7.68 °C
